Experimental data as given in PubChem BioAssay (Tox21).
Several values for one entry are separate records, joined by “and”; a condition that tells them apart may be missing. Equal values may be shown once. Activity calls are given as the source filed them. A call without a number means that no potency is given here. Calls follow the shape of the dose curve; as a rule, active = well fitted curve in the direction sought with a large enough effect in the repeat runs; inconclusive = weak or mixed curves; inactive = flat fitted curve, though single readings scatter.
Potency is read from the fitted curve at half-maximal effect; tags tell the direction and shape of the fitted curve or compound fluorescence and quenching.

Test: qHTS assay to test for compound auto fluorescence at 590 nm (red) in HepG2 cell free culture (AID 720684)
Conditions: cell-free medium autofluorescence, red 540/590 nm; series mostly up to 91.3 µM
Text: U.S. Tox21 Program National Center for Advancing Translational Sciences [NCATS] NIH Chemical Genomics Center [NCGC] U.S. Environmental Protection Agency [EPA] National Institutes of Environmental Health Sciences [NIEHS] National Toxicology Program [NTP] U.S. Food and Drug Administration [FDA] Tox21 Assay Overview: Compound auto fluorescence often interferes with screening of the compound library against various biological targets and signaling pathways. Some of these compounds may have fluorophoric properties. Such properties may interfere with the assay outputs resulting in false positives and/or negatives. To decrease such complications and ensure the compound activities are relevant in terms of biological response, the Tox21 10K compound library was screened for auto fluorescence. From the fluorophores used as reporter signals in our screening assays, the auto fluorescence equivalencies of compounds against three fluorophores have been evaluated: Triamterene, Fluorescein and Rose Bengal sodium for blue, green and red fluorescence, respectively. The fluorescence intensities were measured using Excitation/Emission wavelengths at 405/460nm, 485/535nm and 540/590nm for blue, green and red labels, respectively. This assay includes the red fluorescence data.
Tox21 Assay Protocol Summary: 5 uL of culture medium (MEM containing 10% FBS) per well was dispensed into black wall/clear bottom 1536-well plates using a Multidrop Combi Dispenser (ThermoFisher Scientific, Waltham, MA). After 23 nL compound or DMSO vehicle was transferred into assay plate by a pintool work station (Kalypsys, San Diego, CA), fluorescence intensities in the assay plates were measured by an Envision (PerkinElmer, Shelton, CT) plate reader using three labels for measuring blue, green and red fluorescence at […] 460, 535 and 590nm respectively.
In the case of `COc1ccc2c(c1)c(CC(=O)O)c(C)n2C(=O)c1ccc(Cl)cc1`, the Potency is reported as “inactive”.
In the case of `CC(=O)CCC(=O)O`, the Potency is reported as “inactive”.
With `O=C1O[C@H]([C@@H](O)CO)C(O)=C1O` the Potency was “inactive”.
With `Cc1c(C(=O)O)c(O)cc2c1C(=O)c1c(O)c([C@@H]3O[C@H](CO)[C@@H](O)[C@H](O)[C@H]3O)c(O)c(O)c1C2=O` the Potency was “inactive”.
With `CCCCCCCC(=O)OCC(COC(=O)CCCCCCC)OC(=O)CCCCCCC` the Potency was “inactive”.
In the case of `NC(CO)(CO)CO`, the Potency is reported as “inactive”.
For `COc1cccc(O)c1O`, the Potency was “inactive”.
For `CC(O)(P(=O)(O)O)P(=O)(O)O`, the Potency was “inactive”.
For `CC12CCC(CC1)C(C)(C)O2`, the Potency was “inactive”.
In the case of `O=C1c2c(O)cccc2Cc2cccc(O)c21`, the Potency is reported as “inactive”.
With `Nc1ccc(S(N)(=O)=O)cc1` the Potency was “inactive”.
In the case of `CC(C)c1c(C(=O)Nc2ccccc2)c(-c2ccccc2)c(-c2ccc(F)cc2)n1CC[C@@H](O)C[C@@H](O)CC(=O)O`, the Potency is reported as “inactive”.
In the case of `CCCC[P+](CCCC)(CCCC)CCCC`, the Potency is reported as “inactive”.
With `CCCCCCc1ccc(O)cc1O` the Potency was “inactive”.
With `O=c1[nH]cnc2c1ncn2[C@H]1CC[C@@H](CO)O1` the Potency was “inactive”.
For `Nc1c2c(nc3ccccc13)CCCC2`, the Potency was “inactive”.
For `CN(C)C(=O)Nc1ccc(Cl)c(Cl)c1`, the Potency was “inactive”.
For `CC1(C)S[C@@H]2[C@H](NC(=O)[C@H](N)c3ccccc3)C(=O)N2[C@H]1C(=O)O`, the Potency was “inactive”.
In the case of `NC1CCCCC1`, the Potency is reported as “inactive”.
With `NS(=O)(=O)O` the Potency was “inactive”.
With `CN(C)CCOC(C)(c1ccccc1)c1ccccn1` (stereo not given) the Potency was “inactive”.
For `Cn1c(=O)c2c(ncn2C)n(C)c1=O`, the Potency was “inactive”.
In the case of `OC[C@H]1O[C@H](O[C@]2(CCl)O[C@H](CCl)[C@@H](O)[C@@H]2O)[C@H](O)[C@@H](O)[C@H]1Cl`, the Potency is reported as “inactive”.
With `O=CC(=O)c1ccccc1` the Potency was “inactive”.
In the case of `CC(=O)C(=O)O`, the Potency is reported as “inactive”.
In the case of `O=C1NC(=O)C(c2ccccc2)(c2ccccc2)N1`, the Potency is reported as “inactive”.
For `O=S1(=O)OC(c2ccc(O)cc2)(c2ccc(O)cc2)c2ccccc21`, the Potency was “inactive”.
In the case of `COc1ccc(C(Cl)=C(c2ccc(OC)cc2)c2ccc(OC)cc2)cc1`, the Potency is reported as “inactive”.
For `CCOc1ccc(NC(C)=O)cc1`, the Potency was “inactive”.
In the case of `O=C(O)CC(O)C(=O)O` (stereo not given), the Potency is reported as “inactive”.
For `C/C=C/C=C/C(=O)O`, the Potency was “inactive”.
With `Cc1cn([C@H]2C=C[C@@H](CO)O2)c(=O)[nH]c1=O` the Potency was “inactive”.
In the case of `COc1ccc(CN(CCN(C)C)c2ccccn2)cc1`, the Potency is reported as “inactive”.
For `O=C1OC2(c3ccccc31)c1cc(Br)c(O)c(Br)c1Oc1c2cc(Br)c(O)c1Br`, the Potency was 3.16 µM [fluorescent] (active) and 2.82 µM [fluorescent] (active) and 2.51 µM [fluorescent] (active).
With `Cc1cc(=O)oc2cc(O)ccc12` the Potency was “inactive”.
With `CC(C)NCC(O)c1ccc(O)c(O)c1` (stereo not given) the Potency was “inactive”.
For `CCCCCCCCCCCCCCCC[N+](C)(C)Cc1ccccc1`, the Potency was “inactive”.
With `CCCc1cc(=O)[nH]c(=S)[nH]1` the Potency was “inactive”.
For `CC(=O)Nc1c(I)c(NC(C)=O)c(I)c(C(=O)O)c1I`, the Potency was “inactive”.
For `CC/C(=C(\c1ccccc1)c1ccc(OCCN(C)C)cc1)c1ccccc1`, the Potency was “inactive”.
